Results: PubChem BioAssay AID1210 (NMMLSC, 2008)
The source made the active and inactive calls.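 The calls were made as follows: active = blocks over 70% of labeled estradiol binding at 10 µM, or over a set limit at 100 nM; inactive = the rest.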

Target: Estrogen receptor beta (Homo sapiens) (UniProt Q92731)
Test: displacement of fluorescent estrogen from ERbeta – cell-based, Cos7 ERbeta-GFP, flow cytometry, primary screen (AID 1210);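 also: 0% = DMSO vehicle wells and 100% = complete loss of labeled estradiol signal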
Details: fluorescent estrogen binding, stronger effect = higher value
[1] = ligand binding inhibition, at 0.1 µM

Chain of Estrogen receptor beta (Homo sapiens) (Q92731 whole entry, looked up): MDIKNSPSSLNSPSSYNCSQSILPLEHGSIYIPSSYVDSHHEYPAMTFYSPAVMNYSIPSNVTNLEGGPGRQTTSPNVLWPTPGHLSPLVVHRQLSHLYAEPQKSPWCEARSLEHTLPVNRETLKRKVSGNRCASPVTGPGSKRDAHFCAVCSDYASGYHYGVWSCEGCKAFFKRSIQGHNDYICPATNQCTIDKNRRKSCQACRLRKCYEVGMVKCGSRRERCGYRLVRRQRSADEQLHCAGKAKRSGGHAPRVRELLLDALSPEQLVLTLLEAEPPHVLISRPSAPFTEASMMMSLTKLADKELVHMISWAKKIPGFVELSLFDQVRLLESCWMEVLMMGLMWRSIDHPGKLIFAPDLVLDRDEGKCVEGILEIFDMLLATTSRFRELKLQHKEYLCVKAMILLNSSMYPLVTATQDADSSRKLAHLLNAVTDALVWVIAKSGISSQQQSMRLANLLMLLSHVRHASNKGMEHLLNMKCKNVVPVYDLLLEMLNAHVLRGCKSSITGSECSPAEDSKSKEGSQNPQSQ

Structure (SMILES)	inhibition (at 10 µM)	inhibition [1] [%]
Cc1csc(C(C#N)C(=O)c2ccncc2)n1 (stereo unspecified)	13% (inactive)	4
O=C1/C(=C\c2ccco2)SC(=S)N1c1ccc(O)cc1	77% (active)	27
C/C(N)=C(/C#N)C(=O)CSc1nnc(Cc2ccccc2F)n1N	22% (inactive)	7
Nc1ccc(/C=C/C(=O)c2ccco2)cc1	0% (inactive)	37
Cc1ccc(/C=c2\sc3nc(-c4ccco4)nn3c2=O)o1	61% (inactive)	27
Oc1ccc(N=Cc2ccc(O)c(O)c2)cc1	34% (inactive)	20
Oc1c(C=Nc2cccc3cccnc23)sc2ccccc12	31% (inactive)	30
CN(C)C(=O)c1ccc2c(c1)C1C3CCC(C3)C1C(c1ccccc1)N2 (stereo unspecified)	0% (inactive)	51
COc1ccc(-c2nc3ccc([N+](=O)[O-])cc3o2)cc1	36% (inactive)	12
Cc1snc2sc(C(=O)c3ccc(Br)cc3)c(N)c12	26% (inactive)	20
Nc1nc(N)c2sc3nc4c(cc3c2n1)CCC4	29% (inactive)	7
COc1cc(C(C#N)N2N=C(c3ccccc3)CC2c2ccccc2)ccc1O (stereo unspecified)	54% (inactive)	5
COc1ccc(-c2nnc(SCC(=O)/C(C#N)=C(\C)N)o2)cc1	36% (inactive)	13
COCCOC(=O)c1[nH]c2c(c1C)C(=O)CC(c1ccco1)C2 (stereo unspecified)	35% (inactive)	26
Cc1cc(Cl)ccc1OCC(=O)OC(C)C(=O)N(C)C (stereo unspecified)	35% (inactive)	12
C/C(=N\Nc1ccc([N+](=O)[O-])cc1)c1cccc(N)c1	14% (inactive)	24
CC1CCc2c(sc(NC(=O)c3ccc(Cn4cc([N+](=O)[O-])cn4)o3)c2C#N)C1 (stereo unspecified)	19% (inactive)	58
COc1ccc(OC)c(NC(=O)CSc2nc3ccccc3c3nc4ccccc4n23)c1	70% (inactive)	16
COc1cc(NC(=O)c2cccs2)c(C(=O)OCC(=O)NC(=O)NCc2ccccc2)cc1OC	8% (inactive)	17

Structure (SMILES)	inhibition (at 10 µM)	inhibition [1] [%]
COc1cc(C2Nc3c(F)cccc3C3C=CCC32)cc(Br)c1OC (stereo unspecified)	0% (inactive)	25
Cc1nn(-c2ccccc2)c(Cl)c1/C=N/Nc1ccc(S(=O)(=O)Nc2ccccc2C(=O)O)cc1[N+](=O)[O-]	15% (inactive)	53
CCOC(=O)c1cc2c(c(CSc3nc4ccccc4c(=O)n3Cc3ccco3)c1)OCOC2	67% (inactive)	4
CCOc1ccc(Nc2oc(-c3ccccc3Cl)nc2C#N)cc1	25% (inactive)	43
COc1ccc2cc3c(N)nn(C(=O)Cc4ccc(Cl)cc4)c3nc2c1	37% (inactive)	12
O=C(COC(=O)CC1CCCC1)Nc1cc2c(cc1Cl)C(=O)c1ccccc1C2=O	47% (inactive)	15
O=C(CNc1ccccc1)N/N=C/c1cn(-c2ccccc2)nc1-c1ccccc1	53% (inactive)	48
Cc1ccc(Cn2c(NC(=O)c3ccco3)nc3ccccc32)cc1	10% (inactive)	19
Nc1ccc2nc(CN3CCOCC3)[nH]c2c1	6% (inactive)	47
Cc1nnc(NC(=O)Cc2cccs2)s1	4% (inactive)	22
Clc1ccc2nc(-c3ccccn3)c(Nc3ccc4c(c3)OCO4)n2c1	60% (inactive)	2
Cc1cc(C)nc(NC(=O)CSc2nn(C)c(=S)s2)n1	6% (inactive)	20
COCCCn1c(Cc2csc(Nc3cccc(Cl)c3)n2)nnc1SCC(=O)OC1CCCCC1	11% (inactive)	29
COC(=O)c1c(-c2ccncc2)csc1NC(=O)c1ccoc1C	52% (inactive)	1
CCCSC1=N/C(=C\C=C\c2ccco2)C(=O)S1	47% (inactive)	31
Cc1oc2c(C)c(O)ccc2c(=O)c1N1C(=O)c2ccccc2C1=O	16% (inactive)	18
O=c1oc2ccccc2cc1-c1ccc(O)cc1	58% (inactive)	3
CCOC(=O)C1=C(O)/C(=C\c2ccc(CNC(=O)C(=O)Nc3ccccc3)o2)N=C1C	20% (inactive)	61
Nc1ccc2nc(-c3ccc(Cl)cc3)[nH]c2c1	42% (inactive)	16
